Shown are actives, neighbours in structure and some others; about 2.6% of the full set was active somewhere.
EBV LMP1 NFkB = EBV LMP1-driven NF-kappaB luciferase reporter inhibitors, primary screen, cell-based, luminescence, single point; 350,000 compounds, 0.69% hits; inhibition, % at 12.5 µM; LMP1-induced NF-kappaB luciferase reporter cells; AID 504558, 2011; in the data active = inhibition above about 41%; inconclusive = no clear call, values can overlap the other calls
TROY signal inh = inhibitors of TROY-driven NF-kB signaling, primary screen, Q293 LMP1-TROYcd cells, NF-kB luciferase, uHTS | Q293 LMP1-TROYcd NF-kB luciferase reporter, 4 h | inhibition, % at 10 µM | 360,000 compounds, 0.98% hits;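 active = compounds whose plate-normalised and pattern-corrected inhibition of the luciferase reporter signal at the single screening dose is 50% or more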
TWEAK Fn14 block = inhibitors of TWEAK-Fn14 signaling, primary screen, luciferase reporter cells, uHTS. TWEAK-stimulated Fn14 reporter cells, luciferase luminescence, 8 h. inhibition, % at 10 µM. 360,000 compounds, 2% hits; in the data active = inhibition above about 50%
LGR2 antag = inhibitors of bursicon-induced LGR2 CRE-luciferase signal, primary screen, cell-based, HEK293, CRE-luciferase reporter, bursicon stimulation. Drosophila bursicon receptor LGR2 (rickets). inhibition, % at 9.99 µM. bursicon-stimulated, 4 h. 380,000 compounds, 0.35% hits;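 active = drop in luminescence signal, shown as inhibition above about 50% in the replicate tests, limit read from the data, passing the limit was not always enough; inconclusive = probably only some replicates passing the limit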;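 note: agonist challenge used bursicon conditioned medium at about half maximal strength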
EWS-Fli block = EWS/Fli-driven NR0B1 reporter inhibitors, primary screen, A673 cells, NR0B1 luciferase, luminescence, MLPCN library. 350,000 compounds, 0.67% hits. inhibition, % at 12.6 µM. viability-normalised. AID 651661, 2012;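 active = mean inhibition of at least 50% after viability correction, with every replicate also passing that limit; inconclusive = mean reaches 50% but only one of two replicates passes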;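 note: firefly luciferase signal divided by Alamar Blue viability fluorescence both relative to DMSO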
A number is an active result; 0 = inactive; ? = inconclusive; - = not tested or not shown.

SMILES	EBV LMP1 NFkB	TROY signal inh	TWEAK Fn14 block	LGR2 antag	EWS-Fli block
CC(C)(C)c1nn(-c2ccccc2)c2[nH]c(=O)c(CNc3ccc4c(c3)OCCO4)cc12	0	82	96	0	-
O=C(Nc1nnc(CCS(=O)(=O)c2ccc(Br)cc2)s1)c1ccc([N+](=O)[O-])cc1	0	0	51	-	-
CN(C)c1ccc(CC(=O)N2CCCC(c3cc(C(=O)Nc4ccccc4)no3)C2)cc1 (stereo not drawn)	-	76.3	71.3	0	0
NC(=O)c1cccc(-c2cnc(N)c(C(=O)c3cccnc3)n2)c1	0	51	84	-	-
CC(C)(C)C(=O)N1CCN(c2ccc(NC(=O)c3ccc([N+](=O)[O-])o3)cc2)CC1	0	0	0	0	54
CCOc1ccc2nc(NC(=O)c3ccco3)sc2c1	0	0	58.7	?	0
O=C(NC1CCCCC1)N1CC2(C1)[C@@H](c1ccccc1)[C@@H](CO)N2CC1CC1	-	-	-	0	0
CCOC(=O)C1=C(C)Nc2ccc(C)cc2S1	0	0	96	-	-
O=C(Cc1ccncc1)N1CC[C@H]2[C@H](CO)Nc3ccc(-c4ccccc4)cc3[C@H]21	-	-	-	0	-
Cc1ccc2c(c1)[nH]c1c(N3CCN(Cc4ccccc4)CC3)ncnc12	0	68	96	-	-
O=C1c2ccccc2NC(c2ccc3c(c2)OCO3)N1O (stereo not drawn)	0	0	0	-	-
CC(=O)Nc1ccc(NC2=C/C(=N/S(=O)(=O)c3cccs3)c3ccccc3C2=O)cc1	0	67	99	98	0
Nc1nc2ccc(Cl)cc2cc1C(=O)NCCc1ccc(Cl)cc1Cl	-	-	-	0	0
O=C(NCC[C@H]1CC[C@@H](NS(=O)(=O)Cc2ccccc2)[C@@H](CO)O1)C1CCOCC1	-	-	-	0	0
Cc1sc2ncnc(N3CCC(C(=O)NNC(=O)COc4ccc(Cl)cc4)CC3)c2c1C	0	50	87	0	0
C=CCN1C(=O)NC(c2ccc(OC)cc2)(C(F)(F)F)S/C1=C(\C#N)c1nnc(N2CCOCC2)n1-c1ccccc1 (stereo not drawn)	0	0	50	0	0
O=C1/C(=C\c2cccc(O)c2O)SC(=S)N1Cc1ccccc1	0	0	0	-	0
COCCNC(=O)C[C@@H]1C[C@H]2c3cc(NC(=O)Nc4ccc(OC)cc4)ccc3O[C@H]2[C@@H](CO)O1	-	-	-	0	0
COc1cccc(-c2ccc([C@H]3[C@H](CO)N4C(=O)CN(C(=O)C5CCCC5)C[C@@H]34)cc2)c1	-	-	-	0	0
CC(C)C#Cc1ccc2c(c1)O[C@@H](CN(C)C(=O)c1cnccn1)[C@@H](C)CN([C@H](C)CO)S2(=O)=O	-	-	-	0	0
COc1cccc(/C=N/Nc2ncnc(Cl)c2N)c1O	65.4	60.6	0	-	0
COCCNC(=O)c1ccccc1NC(=O)CN(c1ccc2c(c1)OCO2)S(C)(=O)=O	0	0	0	-	-
CC(=O)Nc1ccc(CN2C(=O)C(Cc3ccccc3)ON=C2c2cccc(F)c2)cc1 (stereo not drawn)	-	83.2	0	0	0
O=C(c1ccc(S(=O)(=O)Cc2cc(F)ccc2F)c([N+](=O)[O-])c1)N1CCCCC1	0	0	62	0	-
C[C@H]1CN([C@@H](C)CO)S(=O)(=O)c2ccc(Br)cc2O[C@H]1CN(C)Cc1ccncc1	-	-	-	0	0
SMILES	EBV LMP1 NFkB	TROY signal inh	TWEAK Fn14 block	LGR2 antag	EWS-Fli block
O=C(O)Cc1cn(-c2ccccc2)nc1-c1ccccc1	0	0	0	0	0
CC(=O)c1c(C(C)=O)c(C)n(NC(=O)c2ccncc2)c1C	0	-	53	-	-
C[C@H](CO)N1C[C@H](C)[C@@H](CN(C)S(=O)(=O)c2ccccc2)Oc2c(NS(C)(=O)=O)cccc2C1=O	-	-	-	-	0
CC(C)NC(=O)N(C)C[C@H]1OCCCC[C@H](C)Oc2ccc(NC(=O)Nc3cccc4ccccc34)cc2C(=O)N([C@@H](C)CO)C[C@H]1C	-	-	-	0	0
CCC(OC(=O)c1ccc(S(C)(=O)=O)c([N+](=O)[O-])c1)C(=O)NC1C2CC3CC(C2)CC1C3 (stereo not drawn)	-	0	100.1	0	0
O=C(Nc1ccn(C2CCC(CO)O2)c(=O)n1)c1ccccc1 (stereo not drawn)	-	0	0	0	0
O=C(C[C@H]1C=C[C@@H](NC(=O)C2CC2)[C@H](CO)O1)NCc1ccncc1	-	-	-	0	0
O=C(C[C@@H]1C[C@H]2c3cc(NS(=O)(=O)c4ccccc4)ccc3O[C@H]2[C@H](CO)O1)NC1CCCC1	-	-	-	0	0
Cc1ccc(-c2ccc3c(c2)O[C@H](CN(C)Cc2ccncc2)[C@H](C)CN([C@@H](C)CO)S3(=O)=O)cc1	-	-	-	0	0
C[C@H]1CN([C@@H](C)CO)C(=O)c2cc(NC(=O)C3CCCCC3)ccc2O[C@H]1CN(C)C(=O)Nc1ccc(F)cc1	-	-	-	0	0
C/C(=N/NC(=O)c1cccs1)c1c(C)[nH]n(-c2nc3ccccc3s2)c1=O	0	0	0	0	0
CCOC(=O)C1=NNC(C(=O)c2ccc(C)cc2)C1c1ccc(OC)cc1 (stereo not drawn)	0	0	72	-	-
CC1CN(c2sc(S(C)(=O)=O)nc2S(=O)(=O)c2ccc(Cl)cc2)CC(C)O1 (stereo not drawn)	0	0	57.0	0	0
COCCn1c(C)cc(C(=O)COC(=O)CNC(=O)c2ccccc2)c1C	0	54	63	0	0
O=C(NC1CCCC1)N1CC(=O)N2[C@H](CO)[C@@H](c3ccc(-c4cccc(F)c4)cc3)[C@@H]2C1	-	-	-	0	0
Cc1ccccc1CN(C)CCS(=O)(=O)c1cc(Cl)ccc1Cl	0	0	65	0	0
O=C(Cc1cccc2ccccc12)Nc1ccc(-c2cc3ccccc3oc2=O)cc1	55	58	0	-	-
COc1ccc(CCN(C(=O)c2ccc(F)cc2)C2=CC3CCC(C2)N3C)cc1OC (stereo not drawn)	0	0	68	-	-
COC(=O)c1cccc(NC(=O)/C=C/c2cccc([N+](=O)[O-])c2)c1	0	0	0	0	0
